Screening results as filed in PubChem.
VDR inh = Inhibitors of the vitamin D receptor (VDR): qHTS. 400,000 compounds, 0.93% hits. Potency, µM, actives largely listed as inhibitors. AID 504847, 2011. VDR-SRC2-3 peptide fluorescence polarization, 2 h
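Reagent solutions, kept cold and dark, are dispensed first; compounds are then pinned in at 23 nl, plates briefly spun, and incubated 2 h at ambient temperature. Inhibition of VDR–SRC2-3 peptide binding is read by fluorescence polarization.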
JMJD2A Tudor = qHTS Assay for Inhibitors of JMJD2A-Tudor Domain | Lysine-specific demethylase 4A (Homo sapiens), O75164 | AlphaScreen JMJD2A-Tudor / H3K4me3 peptide binding | Potency, µM (titrated, usually from 114 µM), most hits filed as inhibitors | 390,000 compounds, 4.4% hits | AID 504339, 2011; note: nearly all actives have a fitted effect of over 50% in size
HP1b binding inh = HTS for Inhibitors of HP1-beta Chromodomain Interactions with Methylated Histone Tails; 390,000 compounds, 0.56% hits; Potency, µM (doses to about 114 µM), usual class: inhibitors; AlphaScreen HP1-beta / biotin-H3K9me3 peptide binding; note: nearly all actives have a fitted effect of over 70% in size
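AlphaScreen: HP1-beta (50 nM) preformed 30 min with biotin-H3(1-18)K9me3 peptide (50 nM) in PBS pH 7.4, 0.01% Tween-20. Compound added for 30 min at RT, then streptavidin donor/nickel chelate acceptor beads (10 ug/mL) for 30 min.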
L3MBTL1 inh = qHTS Assay for the Inhibitors of L3MBTL1 | AlphaScreen L3MBTL1–H3K9me1 peptide binding | Potency, µM (doses to about 57.1 µM), most hits filed as inhibitors | 230,000 compounds, 0.66% hits; note: nearly all actives have a fitted effect of over 60% in size
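AlphaScreen proximity signal between nickel-chelate acceptor and streptavidin donor beads (final 10 ug/mL) reports binding of 50 nM L3MBTL1 to 75 nM biotin-H3 K9me1 peptide; complex incubated with compounds 30 min at room temperature; cefsulodin titration as control.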
PLK1 PBD inh = qHTS for Inhibitors of PLK1-PDB (polo-like kinase 1 - polo-box domain): Primary Screen | Potency, µM, hits mostly inhibitors | Plk1 PBD binding of FITC phosphopeptide, fluorescence polarization | 360,000 compounds, 2.8% hits | AID 720504, 2013 | Serine/threonine-protein kinase PLK1 (Homo sapiens), P53350; note: series mostly up to about 57 µM; nearly all actives have a fitted effect of over 65% in size
BAZ2B inh = qHTS Assay for Inhibitors of BAZ2B; Bromodomain adjacent to zinc finger domain protein 2B (Homo sapiens), Q9UIF8; AlphaScreen BAZ2B-H3K14Ac peptide displacement; Potency, µM (top dose mostly 114 µM), usual class: inhibitors; 360,000 compounds, 4.4% hits; AID 504333, 2011; note: nearly all actives have a fitted effect of over 60% in size
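AlphaScreen displacement of biotin-H3(5-23)K14Ac peptide (50 nM final) from BAZ2B (50 nM final) in PBS pH 7.4, 0.01% Tween-20; complex preformed 30 min RT, then compounds (top 110 uM) 30 min RT, beads 20 min dark.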
A number is an active result; n = inactive; u = inconclusive; x = no result given; [ ] = remark or other dose. Rows were chosen to be rich in hits. Some 6.9% of all compounds tested hit in one or more screens of this group. Calls come from the whole dose curve; as a rule, active = well fitted curve in the direction sought with a large enough effect; inconclusive = small, poorly fitted or top-dose-only effect, or another doubt; inactive = no such curve, though single readings can be large; an effect the other way counts as inactive or inconclusive.

SMILES	VDR inh	JMJD2A Tudor	HP1b binding inh	L3MBTL1 inh	PLK1 PBD inh	BAZ2B inh
Cc1nc2sccn2c1-c1nc(-c2cc3ccccc3o2)cs1	n	25µM	n	n	n	u
Cc1cc(C)nc(NCC(O)CNc2ccccc2Cl)n1 (stereo not drawn)	n	56µM	n	n[11.4 µM]	n	n
Cc1c(Nc2nc3ccccc3n3c(C)nnc23)cccc1C(=O)O	n	n	n	x	x	n
[N-]=[N+]=CC(=O)CC(c1ccccc1)N1C(=O)c2ccccc2C1=O (stereo not drawn)	n	50µM	n	u	n	32µM
CN(C)CCCN(C(=O)c1ccc(C(=O)c2ccccc2)cc1)c1nc2cc3c(cc2s1)OCCO3	n	50.1µM	n	x	n	31.6µM
Oc1ccc(Cl)cc1/C=C/c1ccc2cccc(O)c2n1	n	n	n	n	n	n
CC(=O)N1CCc2cc(Br)cc(S(=O)(=O)NCCc3cccc(C)c3)c21	n	n	n	x	x	n
COc1cccc(CNC(=O)CCNS(=O)(=O)c2ccc3[nH]c(=O)oc3c2)c1	n	n	n	x	n	n
Oc1ccccc1C(=S)N1CCCCC1	n	n	n	n	26.7µM	n
O=C(c1ccco1)N(Cc1cccc([N+](=O)[O-])c1)c1ccc(Br)cc1	n	u	n	n	n	50µM
O=C1C=C(c2ccccc2)C[C@@H](c2ccc(Cl)cc2)C1	n	n	n	n	u	n
CC(C)(C)c1ccccc1Nc1nc(C#N)nc(NC2CCCC2)n1	x	n	x	x	x	x
CC1=CC2=NC(=O)/C(=C\c3cccn3CCOc3ccccc3C)C(=N)N2O1	n	u	n	x	26.7µM	u
O=C(N/N=C/c1ccc(N2CCOCC2)o1)c1cccc(F)c1	40µM	u	n	n	n	n
C#CCCc1cscc1/C=[N+](\[O-])c1ccc(C(=O)OCC)cc1	u	50µM	u	n	7.5µM	n
Cc1ccccc1NC(=O)CSC(N)=O	25.1µM	n	n	n	u	n
CC(=O)c1ccc(NC(=O)CSc2ccsc2[N+](=O)[O-])cc1	n	u	n	n	n	35.5µM
O=C(CN1C(=O)c2ccccc2S1(=O)=O)Nc1ccc(S(=O)(=O)N2CCCC2)cc1	n	n	n	n	n	n
CCOc1ccccc1C1C(C(=O)Nc2ccccc2)=C(C)Nc2c(C(=O)Nc3ccc(F)cc3)cnn21 (stereo not drawn)	n	n	n	x	x	n
CCn1c(=O)c2c(nc3n2CCN3c2ccc(OC)cc2)n(C)c1=O	n	n	n	x	x	n
COc1ccc(OC)c(NC(=O)CCNS(=O)(=O)c2ccc3[nH]c(=O)oc3c2)c1	n	n	n	x	n	n
CCOC(=O)/C(=C\c1c[nH]c2ccccc12)NC(C)=O	u	n	u	n	21µM	n
Cc1ccc2nc(N(CCCN(C)C)C(=O)c3sc4ccccc4c3Cl)sc2c1	n	44.7µM	u	n	n	u
O=C(CCSCCC(=O)NCc1ccccc1)NCc1ccccc1	n	n	n	x	n	n
COc1ccc(CCNC(=O)c2ccc(Cn3c(=O)c4ccccc4n(CC(=O)C(C)(C)C)c3=O)cc2)cc1OC	n	n	n	x	x	n
SMILES	VDR inh	JMJD2A Tudor	HP1b binding inh	L3MBTL1 inh	PLK1 PBD inh	BAZ2B inh
Cc1nc(CC(=O)N/N=C/c2ccc(OCC(=O)O)cc2)cs1	n	n	n	x	n	u
COc1ccccc1Nc1ccc(C(=O)NCc2cccs2)cn1	n	n	n	n	n	n
COc1ccc(/C=N/N=C2/NC(=O)C(CC(=O)O)S2)cc1OCc1ccc(Cl)cc1 (stereo not drawn)	n	u	n	n	n	u
C=CCN1C(=O)/C(=C2/C(=O)N(CC(=O)O)c3ccccc32)S/C1=N/c1nccs1	x	x	x	7.94µM	x	12.6µM
CC(=O)N(C)c1ccc(N2CCOCC2)c2c1C(=O)c1ccccc1C2=O	n	n	u	x	n	x
Cc1cc(C)cc(NC(=O)CCn2cnc3cc(C)c(C)cc32)c1	n	n[11.4 µM]	n	n	n	n
CC1CCCN(C(=O)COC(=O)c2ccc3[nH]c4c(c3c2)CCCC4)C1 (stereo not drawn)	n	n	n	n	n	50µM
O=[N+]([O-])c1cccc(S(=O)(=O)c2ccc(NCCOCCO)c([N+](=O)[O-])c2)c1	n	n	n	x	n	n
CCCCCC(=O)Nc1ccc(-c2csc(C)n2)cc1	n	n	n	n	n	n
COc1c(O)cc2c(c1O)C1OC(CO)C(O)[C@H](O)[C@H]1OC2=O (stereo partly drawn)	n	x	x	x	x	x
COc1ccc2c(c1)c1c(c(=O)n(-c3ccc(OC)c(OC)c3)c(=O)n1Cc1ccccc1F)n2C	n	n	n	x	x	n
O=C1S/C(=C\C=C\c2ccco2)C(=O)N1c1ccc(O)cc1	n	u	u	15.8µM	n	44.7µM
O=C(CN1CCOc2ccccc21)NCc1ccco1	n	n	n	n	n	n
COc1ccc(C2C(C#N)=C(N)Oc3c2c(-c2ccccc2)nn3-c2ccccc2)c(OC)c1OC (stereo not drawn)	u	u	u	n	n	25µM
C(#Cc1ccccc1)CN1CCCCC1	n	n	n	n	n	n
C/C(=N\Nc1ccc(C(F)(F)F)cn1)c1ccc(S(=O)(=O)NCc2ccco2)cc1	n	n	n	n	n	n
CCCN(CCO)Cc1ccc(Br)cc1	n	20µM	u	n	n	u
